Data taken from ChEMBL document CHEMBL3988442, “University of Dundee, Small-Polar-MMV Screening Library” (2021).
The campaign covered roughly 48,000 compounds. About 13,000 (27%) showed an effect of 50% or more. The list shows a part of the results.

The compounds below were run on Wolbachia pipientis (assay: Anti-Wolbachia Cell-Based Screen). Details: 5 µM.
Type: functional
Parameters: scale not given: in the data most compounds retested in dose-response had high values

SMILES	Percent Effect [%]
COc1ccc(C)cc1C1(CNc2cn[nH]c(=O)c2Cl)CCOCC1	1.939
CCOc1cc(/C=C/c2ncc(C(=O)NC)s2)ccc1OC	34.03
NC(=O)C1CCN(CCc2ccc(NCc3cccnc3)cc2)CC1	-10.11
O=C(Nc1ccc(N2CCCCC2)cn1)C1CCCN1C(=O)C1CC1 (stereo not given)	5.13
CC(=O)N1CCCC2(CCN(C(=O)c3nn(C)c4ccccc34)CC2)C1	-40.55
CCN1CCCC1CNCc1cc2cc(OC)c(OC)cc2[nH]c1=O (stereo not given)	127.9
N#Cc1cn(C2CC2)c(=O)n(CC(O)c2ccc(OC(F)F)cc2)c1=O (stereo not given)	-10.28
CCOC(=O)CCC(=O)N1CCC(Oc2ncccc2Cl)CC1	1.106
Cc1ccc(S(=O)(=O)N2CCC(Oc3ccccn3)CC2)c(C)c1	1.938
CN(c1ccc(F)cc1)S(=O)(=O)c1cc2c(c(C(=O)O)c1)OCCO2	-14.55
CN(C)c1nccc(-c2c[nH][nH]c2=O)n1	105.1
CCOc1ccc(CN(CCOC)C(=O)c2ccncc2Cl)cc1	0.1724
Cc1oncc1C(=O)N1CCc2ncnc(-c3cnn(C)c3)c2CC1.O=C(O)C(F)(F)F	102.6
Cc1csc(CN(C)C(C)C(=O)N2CCc3ccccc3C2)n1 (stereo not given)	7.72
CNc1nc(N2CCN(C)C(CCO)C2)nc2c1CCC2 (stereo not given)	-12.86
CC(C)Oc1ccccc1CNC(=O)c1[nH]ncc1Br	24.22
CCC(=O)N1CCCCC1c1nc(N(C)C)ncc1-c1cc(C)no1 (stereo not given)	127.9
Cc1cccc(Nc2cc(C3CCCN(CC(N)=O)C3)ccn2)n1.O=CO.O=CO (stereo not given)	109.2
CNC(=O)[C@H]1C[C@@H]2CN(C(=O)c3ccoc3)C[C@@H]2N1S(C)(=O)=O	83.29
CC(=O)NCCc1ccc(S(=O)(=O)N(C)C(C)CC(C)C)s1 (stereo not given)	2.114
Cc1ccc(S(=O)(=O)N2C[C@H]3C[C@H](NC(=O)c4ccn(C)n4)[C@H]3C2)cc1	0.5687
CCOc1cccc2c1OCC(C(=O)NC(C)Cn1cccn1)=C2 (stereo not given)	-1.745
Cn1nc(C2CCCN2)c2c(C(=O)NCC(F)(F)F)cc(C3CC3)nc21 (stereo not given)	125.9
Cn1nc(C(=O)N2CCOCC2)c2c1CN(CC1CC1)C2.O=C(O)C(F)(F)F.O=C(O)C(F)(F)F	102.2
CC(C)Cc1cc(C(=O)NCC(O)CN2CCCCCC2)on1 (stereo not given)	-21.74

SMILES	Percent Effect [%]
Cn1nccc1CNC(=O)CCn1nc(C(F)(F)F)cc1C1CC1	108.8
O=C(c1cc(-c2cn[nH]c2)nc2cc(F)ccc12)N1CCS(=O)(=O)CC1	-15.17
Nc1ccnc(-c2cc(NC3CCNCC3)nc3[nH]ccc23)c1	10.25
CCCc1cc(C(=O)N2Cc3ccccc3C2)[nH]n1	5.853
CC(C)CNC(=O)c1nc2c(s1)CCN(C(=O)c1ccc(Cl)cc1)CC2	-4.208
Cc1cn2nc(N3CCCC3Cn3cccn3)sc2n1 (stereo not given)	112.3
O=C(NCC1CCCO1)c1nc2c(s1)CCCN2C(=O)C1CC1 (stereo not given)	108.2
O=C(NCCNC(=O)c1scnc1Cl)c1ccccc1	-1.754
COc1ccc(Oc2ncccc2C(F)(F)F)cc1CN1CCCC1	21.25
CNc1cc(-c2ccncc2)ncn1	104.2
O=C(c1cnn2c1OCCC2)N1CCN(C(=O)C2CCCO2)CC1 (stereo not given)	101.5
CSCC(=O)N(C)Cc1cnn(-c2ccc(F)cc2)c1	-3.16
COc1ncccc1CNC(=O)C1CC(=O)N(C)C1 (stereo not given)	-5.362
O=C1Nc2ccccc2/C1=C1\CCCN1	133.6
COc1ccc(OCc2nc(C(=O)N3CC(O)C3)co2)cc1	-10.13
Cc1csc(NC(=O)CN2CCc3nn(C)c(=O)cc3C2)n1	-32.21
Cc1noc(Cl)c1CC(=O)NCCOc1ccc(F)cc1F	16.27
NC[C@H]1CC[C@H](C(NC(=O)CC2CCCCC2)c2ccccn2)CC1 (stereo not given in full)	140.5
CC(C)Oc1ccc(C(=O)Nc2nncs2)cn1	-3.461
O=C(Cc1cccc(F)c1F)NC1COc2ccccc2C1=O (stereo not given)	2.844
O=C(c1cn(-c2ccc(C(F)(F)F)cn2)nn1)N1CCCCCC1	-5.295
N#Cc1cccc(S(=O)(=O)CCN2CCOC2=O)c1	-9.929
c1cc(-c2cnccn2)cc(-c2ccn(CCN3CCCCC3)n2)c1	11.58
Cc1cccc(NC(=O)CCNCc2c(C)nn(C)c2N(C)C)n1	-6.985
CN1CCN(Cc2cnc3n2CCN(C(=O)c2cnccn2)C3)CC1	-7.558

SMILES	Percent Effect [%]
Cc1cc(C)n(NC(=O)c2cccc3c2OCC3)c(=O)c1	-19.93
O=C(c1ncc[nH]1)N1CCC(Cn2cc(-c3cccc(Cl)c3)nn2)CC1	-5.477
COc1ccc(C(=O)N(c2ccc(OC)c(F)c2)C(C)C)cn1	3.547
O=C(C1CC(F)(F)C1)N1C[C@@H]2CN(Cc3ccoc3)CCO[C@@H]2C1	97.76
O=C(COc1ccccc1)N1CCC[C@]2(C[C@H](OCC3CC3)CO2)C1	5.425
COc1ccc(C(C)N2CCN(Cc3nccn3C)CC2)cc1Cl (stereo not given)	-0.7599
Cc1cc(CNC(=O)CN2CCN(C(=O)OC(C)(C)C)CC2)ccc1F	-110.5
O=C(NCc1nc(NC2CCCC2)c2cc(Cl)ccc2n1)c1cscn1	4.35
CC1CCN(S(=O)(=O)N2CCC(Oc3cnccn3)CC2)CC1	109.5
COc1ccc(CN2C[C@@H](CN(C)CCO)[C@@H](CO)C2)cc1Cl	-12.8
CN(Cc1ccc2c(c1)OCCO2)c1ncc(S(N)(=O)=O)s1	-17.53
CN(CC1=CCCN(CCc2ccccn2)C1)C(=O)c1ccco1	0.7414
CCc1nc(CNC(C)c2cccc(N3CCCC3=O)c2)cs1.Cl (stereo not given)	4.92
CCN1CC(C(=O)NCc2cccc(SC)c2)CC1=O (stereo not given)	-13.72
CCc1ccc(CC(=O)N2CCN(c3nccn3C)CC2)cc1	102.2
COc1ccc(CN2CCCn3nnc(COCC4CC4)c3C2)cc1.O=C(O)C(F)(F)F	-11.72
Cc1ccc(C)c2c(C)c(C(=O)NCC[S+](C)[O-])[nH]c12 (stereo not given)	91.32
CC(C)C(=O)NS(=O)(=O)c1ccc(C#N)cc1C(F)(F)F	109
Cc1nc(CN2CCCC2Cn2ccnc2C(C)C)nc2ccccc12 (stereo not given)	0.1374
O=C(O)C(F)(F)F.c1cnc(N2CCO[C@H]3CN(CC4CCC4)C[C@H]32)cn1	107.5
Cc1nn(C)c2nc(N(Cc3ccncc3)CC3CCCO3)sc12 (stereo not given)	-11.41
Cc1cccc(C2(CNC(=O)CCNS(C)(=O)=O)CCCC2)c1	4.767
CO[C@@H]1CC[C@H]2[C@H]1OCCN2C(=O)c1ccc(C)o1	-15.27
COc1ccc2c(c1)C1(CCN(Cc3ccoc3)CC1)N(C)CC2	-15.48
CN(CCOc1cccc(CNC(=O)C2CC2)c1)C1CCOCC1	-18.9

SMILES	Percent Effect [%]
O=C(NCC1CCOC1)c1cc(-c2ccccc2Cl)[nH]n1 (stereo not given)	-16.18
CCOCCCC(=O)NS(=O)(=O)c1ccc(C)s1	-11.1
Cc1cn2nc(N3CCCC3Cn3cncn3)sc2n1 (stereo not given)	1.731
COC(=O)C1CCCN1C(=O)c1ccc(Br)cc1F (stereo not given)	19.55
CNC(=O)c1ccc(NC(=O)NC(C)CCc2cccn2C)c(C)c1 (stereo not given)	7.929
Cc1noc(C)c1C(=O)N1CCC2(CCc3ccccc3C(=O)N2)C1 (stereo not given)	127.4
Cc1ccc2oc(=O)n(CCC(=O)N3CCC4(CN(C)C(=O)O4)C3)c2c1 (stereo not given)	2.838
CS(=O)(=O)NC(=O)CCc1cccc(OC2CCCC2)c1	2.726
Cc1noc(C2CCN(C(=O)CCNS(C)(=O)=O)CC2)n1	-0.9329
O=C1CCC(c2nc(C3CCNCC3)no2)N1 (stereo not given)	104.8
O=C(CNc1cc2c(cc1Cl)OCCCO2)NCc1ccc(F)cc1	5.92
CCOCC(=O)NCC(C)(O)c1cc(C)oc1C (stereo not given)	5.951
CCc1c(C)nn(CCNC(=O)c2cnn[nH]2)c1C	-18.26
COc1ccccc1COCC(O)CN(C)c1ccc(C)cc1C (stereo not given)	-38.72
CC(C)c1csc(C2CCCN(C(=O)Cn3ccccc3=O)C2)n1 (stereo not given)	-10.1
Cc1nc(NS(=O)(=O)c2ccc(F)c(Br)c2)no1	-14.77
CN(Cc1ccsc1)C(=O)c1cccc(NS(C)(=O)=O)c1	8.391
CC(=O)Nc1nc(CN2CCn3c(C)nnc3C2)cs1	106.6
COCCC(=O)N1CCC2(CCCN(Cc3cc(OC)ccc3F)C2)C1 (stereo not given)	-0.03102
CCc1nc(CC(=O)NCC2(C(N)=O)CCOCC2)cs1	13.26
CN(Cc1cccc(F)c1)C(=O)CS(=O)(=O)Cc1c(Cl)cccc1Cl	-4.804
CCCC(O)CN1CCC(=O)N(CCOC)Cc2ccccc21 (stereo not given)	121.9
CCc1nc(C2CCCN2CCc2ccccn2)no1 (stereo not given)	17.85
Cc1cc2nc(C(C)C)cc(NCCc3ccncc3)n2n1	142
O=C(NCCNc1ccc(Br)cn1)c1ccc(O)cc1	-11.29
